13 compounds from PubChem BioAssay (NCI) can be followed below.

Among the test systems are DU-145 prostate; K-562 leukemia; MALME-3M melanoma; MDA-MB-231 breast; RXF 393 renal; SF-268 CNS; SF-295 CNS; SF-539 CNS; UACC-257 melanoma; M14 melanoma.
Holding throughout (test): NCI-60 one-dose screen, 48 h (100 = growth as untreated, 0 = no growth, -100 = all killed)
What all share (settings): 10 µM unless noted

Where “and” joins values, the source holds several entries; their conditions need not be identical. Equal entries are not always repeated. About 83,000 compounds went through this panel and 20% of them were active in at least one assay; those are over-represented in the sample as a whole.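 Compound tested at a single concentration for 48 hours in 96-well plates; a percent growth value below 10 was scored as active.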 Calls of active or inactive are those of the source.

Consider `Cc1cccc(NCC(=O)N2CCN(c3ncnc4c3cnn4-c3ccccc3)CC2)c1`, for which the growth with DU-145 prostate was 75.4% (inactive); with K-562 leukemia, 43.8% (inactive); with MALME-3M melanoma, 72.8% (inactive); in the assay with MDA-MB-231 breast, 65% (inactive); with RXF 393 renal, 76.3% (inactive); in the assay with SF-268 CNS, 73.3% (inactive). Besides, the growth in the assay on SF-295 CNS was 46.6% (inactive); with SF-539 CNS, 59.9% (inactive); in the assay on UACC-257 melanoma, 66.9% (inactive); with M14 melanoma it was 62.2% (inactive).

Turning to `O=C(Nc1ccc(Br)cc1)Nc1ccc(-c2ccc3c(c2)NC(=O)/C3=C\c2ccc[nH]2)cc1`, the growth with DU-145 prostate was 27.9% (inactive); with K-562 leukemia, 18.6% (inactive); in the assay on MALME-3M melanoma, 61.6% (inactive); in the assay on MDA-MB-231 breast, 66.3% (inactive); in the assay on RXF 393 renal it was 25.3% (inactive); in the assay on SF-268 CNS, 40.3% (inactive). For the same compound, the growth is 22.9% (inactive) in the assay with SF-295 CNS, 26.5% (inactive) with SF-539 CNS, 75.4% (inactive) in the assay with UACC-257 melanoma and 32.3% (inactive) with M14 melanoma.

Turning to `CCCCCCCCCc1ccc(C(=O)Nc2cc(C)ccc2C(=O)OC)cc1`, the growth in the assay with DU-145 prostate is 119% (inactive); with K-562 leukemia, 98.8% (inactive); in the assay with MALME-3M melanoma it was 99.8% (inactive); with MDA-MB-231 breast it was 103% (inactive); in the assay on RXF 393 renal it was 117% (inactive); in the assay with SF-268 CNS it was 116% (inactive). Further, the growth was 103% (inactive) with SF-295 CNS, 112% (inactive) in the assay on SF-539 CNS, 106% (inactive) in the assay with UACC-257 melanoma and 105% (inactive) in the assay with M14 melanoma.

As to `OCCn1cc(-c2nc3ccc4[nH]ncc4c3c3c2CCCC3)cn1`, the growth with DU-145 prostate was 36.2% (inactive); in the assay on K-562 leukemia, 21.4% (inactive); in the assay on MALME-3M melanoma it was 24.1% (inactive); with MDA-MB-231 breast, 54.9% (inactive); in the assay on RXF 393 renal, -12.6% (active); in the assay on SF-268 CNS, 64% (inactive). For the same compound, the growth is 60.9% (inactive) in the assay with SF-295 CNS, 36.2% (inactive) in the assay on SF-539 CNS, 58% (inactive) in the assay with UACC-257 melanoma and 22.6% (inactive) with M14 melanoma.

Turning to `Fc1ccc(N2CC(Cn3c(C(F)(F)F)cc4c(Cl)ncnc43)C2)c(F)c1`, the growth in the assay with DU-145 prostate was -6.58% (active); in the assay on K-562 leukemia it was -57% (active); in the assay with MALME-3M melanoma, 89.7% (inactive); with MDA-MB-231 breast, -81.9% (active); with RXF 393 renal, -51.1% (active); in the assay on SF-268 CNS, -42% (active). The growth in the assay on SF-295 CNS is 87.8% (inactive); in the assay with SF-539 CNS it was 50.2% (inactive); with UACC-257 melanoma it was 11.4% (inactive); in the assay on M14 melanoma, -60.9% (active).

In the case of `O=C1C=CC(=CC=C2N(Cc3ccc4ccccc4c3)c3ccccc3N2Cc2ccc3ccccc3c2)C=C1`, the growth was 43.2% (inactive) and 32.7% (inactive) with DU-145 prostate; 13.5% (inactive) and 6.33% (active) in the assay with K-562 leukemia; 4.02% (active) and 3.15% (active) in the assay on MALME-3M melanoma; -40.7% (active) and -24.6% (active) in the assay on MDA-MB-231 breast; 31.6% (inactive) and 30.9% (inactive) in the assay with RXF 393 renal; 67.5% (inactive) and 56.8% (inactive) in the assay on SF-268 CNS. Further, the growth is 39.3% (inactive) and 58.2% (inactive) in the assay on SF-295 CNS; 15.5% (inactive) and 16.9% (inactive) with SF-539 CNS; -0.845% (active) and 20.9% (inactive) with UACC-257 melanoma; 20.8% (inactive) and 29.8% (inactive) in the assay with M14 melanoma.

As to `C=CCSc1nnc(-c2c(C)nc3sccn23)o1`, the growth is 110% (inactive) with DU-145 prostate; 98.3% (inactive) with K-562 leukemia; 109% (inactive) with MALME-3M melanoma; 92.6% (inactive) in the assay on MDA-MB-231 breast; 99.9% (inactive) with RXF 393 renal; 110% (inactive) with SF-268 CNS. In addition, the growth is 89.2% (inactive) in the assay on SF-295 CNS, 90.4% (inactive) in the assay on SF-539 CNS, 86.9% (inactive) with UACC-257 melanoma and 92.5% (inactive) with M14 melanoma.

With `CN1CCc2c(sc3ncnc(N/N=C/c4cccc(Cl)c4Cl)c23)C1`, the growth in the assay with DU-145 prostate is -5.42% (active); in the assay with K-562 leukemia it was -7.35% (active); in the assay with MALME-3M melanoma, 87.5% (inactive); in the assay with MDA-MB-231 breast, -43.4% (active); in the assay on RXF 393 renal it was 27.3% (inactive); in the assay with SF-268 CNS, 43.1% (inactive). Further, the growth in the assay on SF-295 CNS is -72.5% (active); with SF-539 CNS, -91.8% (active); with UACC-257 melanoma, 76.5% (inactive); in the assay with M14 melanoma, 64.5% (inactive).

Turning to `CC1=C(C(=O)OCc2ccccc2)C(c2cccc3ccccc23)n2c(nc3ccccc32)N1` (stereo not given), the growth in the assay on DU-145 prostate is 28.9% (inactive); in the assay with K-562 leukemia, 11.7% (inactive); in the assay with MALME-3M melanoma it was 16.8% (inactive); in the assay with MDA-MB-231 breast, 37.9% (inactive); with RXF 393 renal it was 0.534% (active); in the assay with SF-268 CNS, 44.9% (inactive). Besides, the growth was 10.5% (inactive) with SF-295 CNS, 11.8% (inactive) in the assay on SF-539 CNS, 40.7% (inactive) in the assay with UACC-257 melanoma and 23.9% (inactive) with M14 melanoma.

In the case of `CCCCCCCCc1ccc(C(=O)Nc2ccc(C)cc2C(=O)O)cc1`, the growth with DU-145 prostate is 95% (inactive); with K-562 leukemia, 59.4% (inactive); in the assay on MALME-3M melanoma, 92.2% (inactive); in the assay on MDA-MB-231 breast it was 96.9% (inactive); in the assay on RXF 393 renal, 110% (inactive); in the assay on SF-268 CNS it was 96% (inactive). The growth was 51.1% (inactive) in the assay on SF-295 CNS, 100% (inactive) with SF-539 CNS, 95.8% (inactive) in the assay with UACC-257 melanoma and 104% (inactive) in the assay with M14 melanoma.

For `c1ccc(CSc2nnc(-c3ccc4nc(-c5ccccc5)[nH]c4c3)o2)cc1`, the growth with DU-145 prostate was 21.4% (inactive); in the assay on K-562 leukemia, 33.5% (inactive); in the assay on MALME-3M melanoma it was 7.77% (active); in the assay on MDA-MB-231 breast, -12.8% (active); in the assay on RXF 393 renal, -22.1% (active); in the assay on SF-268 CNS, 8.24% (active). Also, the growth in the assay with SF-295 CNS was 17.1% (inactive); in the assay with SF-539 CNS, -39.9% (active); with UACC-257 melanoma, 57.6% (inactive); with M14 melanoma, 41.5% (inactive).

Consider `O=C(NN1C(=O)/C(=C/C=C/c2ccc([N+](=O)[O-])o2)SC1=S)c1ccncc1`, for which the growth in the assay with DU-145 prostate was -95% (active); with K-562 leukemia it was 3.03% (active); in the assay with MALME-3M melanoma it was -91.7% (active); in the assay with MDA-MB-231 breast it was -96.5% (active); in the assay on RXF 393 renal, -93.6% (active); in the assay on SF-268 CNS it was -75.7% (active). Moreover, the growth was -82.8% (active) in the assay on SF-295 CNS, -100% (active) with SF-539 CNS, -86.7% (active) with UACC-257 melanoma and -67.9% (active) with M14 melanoma.

As to `CCCCN1C(=O)/C(=C\C(=O)c2cc3ccccc3oc2=O)c2ccccc21`, the growth in the assay on DU-145 prostate was 85.8% (inactive); in the assay with K-562 leukemia, -36.9% (active); with MALME-3M melanoma, 69% (inactive); in the assay with MDA-MB-231 breast it was 48.2% (inactive); in the assay on RXF 393 renal it was 60.1% (inactive); with SF-268 CNS it was 87.5% (inactive). The growth was 101% (inactive) in the assay on SF-295 CNS, 80.2% (inactive) in the assay with SF-539 CNS, 105% (inactive) in the assay on UACC-257 melanoma and 53.5% (inactive) in the assay with M14 melanoma.
